LASV entry inh – inhibitors of Lassa virus binding or cell entry. Lassa virus pseudotype entry inhibition, cell reporter. actives 1.2% (n = 300,000). Potency, µM (series often up to 37.9 µM), hits mostly inhibitors; calls by dose curve; tested in HEK293 cells; note: nearly all actives have a fitted effect of over 50% in size
HCV inhibitor – inhibitors of hepatitis C virus infection | Potency, µM (series often up to 41.8 µM), most hits filed as inhibitors | Huh7.5.1 HCVcc-Cre infection, luciferase reporter, 44 h | actives 3.4% (n = 340,000); active = well fitted inhibition curve with a large enough effect; inconclusive = small, poorly fitted or top-dose-only effect, or another doubt; inactive = no such curve, though single readings can be large or run the other way
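Whole-lifecycle infectious HCVcc-Cre system; cells 1,000/well, compound then virus (~0.5 moi) added 4 h after plating, 44 h culture. Luciferase read 15 sec following 15 min substrate incubation, room temp.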
HCMV antiviral – human cytomegalovirus inhibition; HFF cells, HCMV-luciferase reporter, 72 h; active compounds read low; activity change, negative = inhibition, % at 57.5 µM; actives 4.5% (n = 410,000); in the data active = activity change below about -60%; inconclusive = no clear call, values can overlap the other calls; inactive = above about -39%
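Two compound doses tested in HFFs infected with HCMV-luciferase, MOI 1 PFU/cell, 72 h at 37C. Lysate luminescence read with OneGlo; data normalized against buffer-only and 10uM Salinomycin inhibitor controls.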
MARV entry inh – blocks Marburg virus binding to or entry into cells; Marburg virus pseudotyped entry inhibition, cell reporter; Potency, µM (titrated, usually from 37.8 µM), actives largely listed as inhibitors; actives 1.8% (n = 300,000); AID 540276; calls by dose curve; tested in HEK293 cells
FMDV antiviral – antivirals against foot and mouth disease virus. Potency, µM (top dose mostly 57.9 µM), actives largely listed as inhibitors. FMDV antiviral cell-based qHTS. actives 1.2% (n = 410,000); calls by dose curve; tested in HEK293T cells; note: read-out not given here; nearly all actives have a fitted effect of over 45% in size
Numbers stand for hits; n = inactive; u = inconclusive; x = no result shown. Only some compounds are listed: those with a hit (about 7.9% of all), similar ones and a draw of the others.

SMILES	LASV entry inh	HCV inhibitor	HCMV antiviral	MARV entry inh	FMDV antiviral
CCN(CC)c1ccc2cc(NC(=O)CCC(=O)O)c(=O)oc2c1	u	n	-66	1.8µM	x
Cc1ccc(NC(=O)c2nc[nH]c2C(=O)N2CCc3ccccc3C2)cc1	x	n	-74.5	x	n
CCCCCCCCCCCCCCCC(=O)OCC1OC(n2ccc(N)nc2=O)C(O)C1O (centres undefined)	n	u	n	n	n
CC(=O)Nc1ccc2c(c1)C(=O)c1ccccc1C2=O	n	10µM	n	n	n
O=C(NCc1ccc(Cl)cc1)c1cccnc1	n	n	n	n	n
CCN1CCN(Cc2cc(OC)c(OC)cc2[N+](=O)[O-])CC1	n	n	n	n	n
COc1ccc(Cl)cc1C(=O)Nc1ccc2c(c1)OCO2	n	11.2µM	n	n	n
Cc1cccc(C)c1N(CC(=O)Nc1cc(Cl)ccc1Oc1ccccc1)S(C)(=O)=O	u	u	n	u	n
O=S(=O)(c1ccc2ccccc2c1)N1CCN(c2ccc(O)cc2)CC1	x	u	-65.9	x	n
Cc1ccc2c(CN3CCOCC3)cc(=O)oc2c1	x	n	n	x	n
C/C(Cn1cnc([N+](=O)[O-])n1)=N\NC(=O)c1cccc(F)c1	n	11µM	n	n	n
Cc1ccc(-c2cn3c4c(=O)n(C)c(=O)n(C)c4nc3n2-c2cccc(Cl)c2)cc1	u	x	n	x	n
CCCS(=O)(=O)c1cnc(C2COc3ccccc3O2)nc1N (centres undefined)	x	n	-88.0	x	35.5µM
CC(=O)NCC(=O)NCC1Cc2cc(C)cc(-c3ccccn3)c2O1 (centres undefined)	x	x	x	x	n
COc1ccc(C)cc1S(=O)(=O)N1CCCC(C(=O)N2CCN(c3ccccc3)CC2)C1 (centres undefined)	x	u	-69	x	u
COc1cc([C@H](O)CO)ccc1O	x	x	x	n	x
C/C(=N\NC(=O)c1ccccn1)c1ccc(Cl)cc1	u	n	n	u	n
COc1ccc(C2=C(N3CCN(c4cccc(C)c4)C(C)C3)c3ccccc3C2=O)cc1 (centres undefined)	u	x	n	u	n
O=C(O)c1cccc(N/N=C/c2ccc(OC(F)(F)F)cc2)c1	u	n	n	u	25µM
COc1ccc2[nH]cc(/C=N/NS(=O)(=O)c3ccc(C)cc3)c2c1	x	11µM	-64	x	n
c1ccc(-c2cc(NCCN3CCCCC3)c3ccccc3n2)cc1	u	u	-99.6	2.82µM	u
N#C/C(=C\c1c[nH]c2ccccc12)C(=O)Nc1ncc(Cc2ccc(Cl)cc2Cl)s1	u	35µM	n	u	n
CN1C(=O)COC2CCC(C(=O)C3=C(C(=O)O)CCCC3)CC21 (centres undefined)	x	x	x	n	x
CC(C)c1ccc(N2C(=O)/C(=C/N(C)C)SC2=S)cc1	x	n	-60	x	n
O=C1c2[nH]nc(-c3ccccc3O)c2C(c2ccc(Cl)cc2)N1Cc1ccco1 (centres undefined)	u	x	u	n	n
SMILES	LASV entry inh	HCV inhibitor	HCMV antiviral	MARV entry inh	FMDV antiviral
CCCCC(=O)NC(c1ccco1)c1c(O)ccc2ccccc12 (centres undefined)	n	n	n	n	n
CCOC(=O)c1ccc(N2CCN(c3ccccc3F)CC2)c(NC(=O)Nc2ccc(Cl)c(Cl)c2)c1	u	x	n	x	25.1µM
Cc1ccc(NC(=O)c2ccc3c(c2)NC(=O)c2ccccc2S3)cc1	x	x	-71	u	u
CCn1c(SCC(=O)Nc2ccc(Cl)cc2)nc2nc3c(cc2c1=O)CCCC3	n	u	u	n	n
Cc1nc(N2CCCC2)ncc1C(=O)N1CCN(c2ccccc2F)CC1	n	x	n	x	n
Cc1ccc(-c2noc(C3CCCN(C(=O)c4ccccc4Br)C3)n2)cc1 (centres undefined)	x	10µM	u	x	n
COc1ccc(Nc2ncc3c(n2)CC(c2ccc(C)cc2)CC3=O)cc1 (centres undefined)	0.23µM	n	n	u	n
Cc1cccc2cc(CN(Cc3ccc(F)cc3)Cc3nnnn3C3CCCC3)c(=O)[nH]c12	u	n	n	n	x
COc1ccc(CCNC(=O)c2c(C)nn(CC(C)C)c2Cl)cc1	2.24µM	n	n	n	n
COc1ccc(-c2csc(N3CCC(C(N)=O)(N4CCCCC4)CC3)n2)cc1	23µM	u	-81	n	x
N#Cc1c(NC(=O)CSc2ncnc3c2cnn3-c2ccccc2Cl)sc2c1CCCC2	u	u	u	u	n
COc1ccccc1N(CC(=O)NCCSCc1cccc(C)c1)S(=O)(=O)c1ccccc1	u	13µM	n	u	u
Cc1ccc(-c2nc(-c3ccncc3)no2)cc1	u	u	n	u	n

High-throughput results as filed in PubChem.
